# Laboratory results taken from PubChem BioAssay AID504332 (National Center for Advancing Translational Sciences (NCATS), 2011).
# Several values for one entry are separate records, joined by “and”; a condition that tells them apart may be missing. Equal values may be shown once. Hit rate of the full screen: of about 350,000 compounds, about 31,000 (8.9%) were called active. Not shown: some 15% with an inconclusive outcome. Calls follow the shape of the dose curve; as a rule, active = well fitted inhibition curve with a large enough effect; inconclusive = small, poorly fitted or top-dose-only effect; inactive = no such curve, though single readings can be large or run the other way. This excerpt belongs to a sample that is enriched for actives. The source holds several records for some structures; these can differ, active in one and inactive in another.
# Molecular target: Histone-lysine N-methyltransferase EHMT2 (Homo sapiens) (UniProt Q96KQ7)
# Assay: qHTS Assay for Inhibitors of Histone Lysine Methyltransferase G9a; also: nearly all actives have a fitted effect of over 75% in size
# Conditions: G9a H3K9 monomethylation, AlphaScreen, 2 h; series mostly up to 59 µM; activity, negative = inhibition: at the top concentration
# Method in brief: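 Methyltransferase reactions run at room temperature for 2 h (20 nM enzyme, 500 nM biotin-H3K9 peptide, 20 uM SAM) after a 15 min compound preincubation; product detected by AlphaScreen beads and anti-H3K9me1 antibody.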
# % is scaled to controls: 0 for no effect and ±100 for the full control effect; potency is read from the fitted curve at half-maximal effect.
# Sequence of Histone-lysine N-methyltransferase EHMT2 (Homo sapiens) (Q96KQ7 913-1193 limits assumed): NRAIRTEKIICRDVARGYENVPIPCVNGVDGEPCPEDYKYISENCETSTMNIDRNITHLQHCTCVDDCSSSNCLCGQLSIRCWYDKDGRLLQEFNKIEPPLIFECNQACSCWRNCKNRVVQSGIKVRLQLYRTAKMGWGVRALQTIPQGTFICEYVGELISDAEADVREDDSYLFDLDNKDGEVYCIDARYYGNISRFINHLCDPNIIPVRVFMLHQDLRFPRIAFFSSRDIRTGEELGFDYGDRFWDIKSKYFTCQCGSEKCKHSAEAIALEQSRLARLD
SMILES,"activity, negative = inhibition",Potency
CC[C@@]12C(=O)N(c3ccccc3)C(=O)N1[C@H](c1ccc(Br)cc1)[C@@H]1C(=O)N(C(C)(C)C)C(=O)[C@@H]12,53.8% [at 2.33 µM] (inactive),
CCc1ccc(N(CC(=O)NCc2cccnc2)S(=O)(=O)c2ccccc2)cc1,11% [at 102 µM] (inactive),
Cc1ccc(NC(=O)c2cccc(N(C)C)c2)cc1NC(=O)c1ccc(O)cc1,,inactive and 14.1 µM (active)
Cc1ccc(S(=O)(=O)c2nc(-c3cccs3)oc2NCc2cccnc2)cc1,,25.1 µM (active)
CCn1c(=O)c(C(=O)NCc2ccc3c(c2)OCO3)c(O)c2ccccc21,8.89% [at 0.501 µM] (inactive),
O=C(CN1CCc2ccccc21)NC(c1ccccc1)c1ccccc1,,39.8 µM (active)
Cc1ccc(CCN2CC(C(=O)O)CC2=O)cc1 (configuration not stated),3.83% (inactive),
N=c1c2c3c(sc2ncn1N)CCCC3,-1.8% [at 102 µM] (inactive),
O=C(CN1CCN(c2ccc(O)cc2)CC1)Nc1cc(S(=O)(=O)N2CCOCC2)ccc1Cl,,3.16 µM (active)
Cc1ccc2c(c1)c1c(c(=O)n(-c3ccccc3)c(=O)n1CC(=O)c1ccc(Cl)cc1)n2C,-28.8% (inactive),
CCOC(=O)CCCNC(=O)COC(=O)/C=C/c1ccc2c(c1)OCO2,2.73% [at 102 µM] (inactive),
CCOCCCn1c(SCC(=O)Nc2ccc(CC)cc2)nc2ccccc2c1=O,12.2% (inactive),
S=c1[nH]nc(-c2cccnc2)n1/N=C/C(Cl)=C\c1ccccc1,,0.891 µM (active)
O=C(C[n+]1cc(-c2ccc(Cl)c(Cl)c2)n2c1CCC2)c1cccs1,-34.8% [at 102 µM] (inactive),
O=C(OCC(=O)c1c[nH]c2ccccc12)c1cccc(O)c1,-89.6% [at 102 µM] (inactive),
Cc1ccnc(NC(=O)CNC(=O)c2ccccc2)c1,-3.79% [at 102 µM] (inactive),
Cn1c(Cc2csc(N)n2)nnc1SC/C=C/c1ccccc1,12.8% [at 12.7 µM] (inactive),
O=C(COc1ccccc1)OCc1cc(=O)n2nc(-c3cccs3)sc2n1,15.1% (inactive),
CC1CCCN(c2csc3ccc(F)cc3c2=O)C1 (configuration not stated),-8.07% (inactive),

SMILES,"activity, negative = inhibition",Potency
CC1CCCC(NC(=O)c2cc(S(=O)(=O)N3CCCCC3)ccc2Cl)C1C (configuration not stated),12.6% [at 12.7 µM] (inactive),
Cn1c(=O)n(Cc2c(F)cccc2Cl)c(=O)c2c1nc1n2CCN1c1ccc(F)cc1,4.45% (inactive),
Cc1cccc(NC(=O)CSc2ncc(-c3ccccc3)[nH]2)c1C,-30.7% (inactive),
CC1=C(C(=O)Nc2ccccc2)C(c2cccs2)C(C#N)=C(SCC#N)N1 (configuration not stated),,12.6 µM (active)
COc1ccc(Nc2ccc([N+](=O)[O-])cn2)cn1,1.56% [at 102 µM] (inactive),
O=C(NC(=S)Nc1ccc2oc(=O)ccc2c1)c1ccc(-c2cccc(Cl)c2Cl)o1,,10 µM (active)
O=S(=O)(Nc1ccc2nc(N3CCOCC3)sc2c1)c1ccccc1,,50.1 µM (active)
O=C(N/N=C\C1CC=CCC1)c1ccc(Br)o1 (configuration not stated),11.4% [at 102 µM] (inactive),
CCC(=O)N1c2ccc(S(=O)(=O)NCc3ccco3)cc2CC1C (configuration not stated),-12.6% (inactive),
Cn1c(N)c(C(=O)COC(=O)COc2ccc(Cl)cc2)c(=O)n(C)c1=O,17.9% [at 12.7 µM] (inactive),
OCCNc1nc(Nc2ccc(Cl)c(Cl)c2)nc2ccccc12,,50.1 µM (active)
CCc1nn(CCCC(=O)Nc2ccc(C)cc2C)c(=O)c2cc3occc3n12,0.152% (inactive),
O=C(COC(=O)c1ccccc1)c1ccc2c(c1)OCCO2,23.8% [at 102 µM] (inactive),
CCc1nn(CC(=O)N2CCN(c3cccc(C(F)(F)F)c3)CC2)c(=O)c2cc3occc3n12,2.68% (inactive),
CCn1c2ccccc2c2nnc(SCC(=O)O)nc21,,10 µM (active)
CC(CC(=O)N1CCN(c2ccccc2)CC1)c1ccccc1 (configuration not stated),19.1% (inactive),
Cc1cc(C(=O)NNC(=O)c2cccc(S(=O)(=O)N3CCOCC3)c2)c2ccccc2n1,8.08% [at 102 µM] (inactive),
Cc1ccc(-n2c(CNc3ccc(F)cc3)nnc2SCC(=O)N2CCOCC2)cc1,-3.9% (inactive),
N#C/C(=C\c1ccc(O)c(O)c1)C(=O)NCc1ccccc1,,5.01 µM (active) and 5.62 µM (active) and 4.74 µM (active)

SMILES,"activity, negative = inhibition",Potency
Cc1ccc(C(=O)Nc2nnc(-c3cccs3)s2)cc1C,-1.27% [at 12.7 µM] (inactive),
COC(=O)C1(C)NC(c2ccc(F)cc2)C2C(=O)N(c3ccccc3)C(=O)C21 (configuration not stated),2.5% [at 102 µM] (inactive),
Cc1cccc(OP(=O)(Nc2c(C)n(C)n(-c3ccccc3)c2=O)Oc2cccc(C)c2)c1,-3.28% (inactive),
Cc1ccc(N(C)C(=O)C2CCN(S(=O)(=O)c3ccc4c(c3)CCCN4C(=O)C3CCC3)CC2)cc1,-3.25% (inactive),
Cn1c(-c2ccco2)nc2cc3ccccc3cc21,8.95% [at 0.0925 µM] (inactive),
Cn1cccc1C(=O)NNC(=O)COc1ccc(Br)cc1,4.95% [at 0.501 µM] (inactive),
Cc1ccc(S(=O)(=O)N2CCC(C(=O)NCCC3=CCCCC3)CC2)cc1C,15.2% [at 0.501 µM] (inactive),
CC1(C)SC2c3ccccc3C(=O)N2[C@@H]1C(=O)NCc1ccco1 (some centres not stated),-4.15% (inactive),
C[C@H](NC(=O)c1[nH]cnc1C(=O)Nc1nccs1)c1ccccc1,8.27% [at 0.501 µM] (inactive),
CN(c1ccccc1)S(=O)(=O)c1cccc(NC(=O)Cc2ccc(Cl)cc2)c1,-10.8% [at 12.7 µM] (inactive),
Cc1cccc(C(=O)Nc2ccc(S(=O)(=O)N3CCCCC3c3cccnc3)cc2)c1 (configuration not stated),2.32% (inactive),
CCCc1ccc(OCCNC(=O)c2ccco2)cc1,12.8% [at 102 µM] (inactive),
Cc1ccc(-c2noc(CSc3nnc(-c4ccc(Cl)cc4)n3C)n2)cc1,1.74% (inactive),
COC(=O)CSc1nnc(NC(=O)CCc2ccccc2)s1,12.7% (inactive),
Cc1nnc(Sc2nc3c(c(=O)[nH]c(=O)n3C)n2Cc2ccccc2)s1,17.7% [at 12.7 µM] (inactive),
CCOc1ccc(N(CC)S(=O)(=O)N2CCCC(C(=O)NCc3ccc(SC)cc3)C2)cc1 (configuration not stated),-30.4% (inactive),
CCOC(=O)N1CCC(NC(=O)c2cnn(-c3cccc(C)c3)c2C2CCN(C(=O)OC(C)(C)C)CC2)CC1,-20.7% (inactive),
O=C(c1cccc(Br)c1)N1CCN(Cc2cc(=O)n3nc(-c4ccccc4)sc3n2)CC1,-15.5% (inactive),
CCCN(CC(=O)Nc1ccccc1C)C(=O)c1cc(=O)[nH]c2ccccc12,-4.7% [at 102 µM] (inactive),
